# Test results as given in the supplement of paper PMC4380459.
# System: tubulin (bovine brain)
# Test: tubulin polymerization end-point dOD, fold change relative to DMSO vehicle; higher = more polymerization (stabilization)
# Details: 50 µM; 60 min; 37 °C
# In short: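 In 384-well plates, compound at a final 50 μM in 0.5% DMSO was assembled on ice with bovine brain tubulin (4 mg/ml in G-PEM buffer) from the Cytoskeleton HTS-Tubulin polymerization kit, then read at 340 nm every minute for 1 hour at 37°C in a Tecan reader. Each value is the end-point change in optical density as percent fold change versus DMSO vehicle, scaled per run by the means and standard deviations of DMSO and reference-control wells.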
row,Compound,tubulin polymerization end-point dOD [%]
1,COc1ccc(Cc2cnc(NC(=O)c3sc4ccccc4c3Cl)s2)cc1,169
2,Cc1ccc(Nc2nc(N)nc(CN3C(=O)NC(C)(c4ccccc4)C3=O)n2)cc1 (centres undefined),48.1
3,COc1cccc(/C=N/NC(=O)c2ccc(N3CCCC3=O)cc2)c1,11.9
4,N#Cc1ccc(N2CC[NH+](Cc3ccc(-c4ccccc4Cl)s3)CC2)nc1,-56.2
5,Cc1ccc(C(=O)CSc2nc3c(C)cccc3cc2C#N)cc1,-15.2
6,Cc1cc2nc(/C=C/c3cccnc3)sc2cc1C,-34.3
7,Cc1ccc2cc(C)c3nn(CCNC(=O)c4ccncc4)c(=O)n3c2c1,-34.2
8,Cc1ccc2cc(C#N)c(SCC(=O)c3ccccc3)nc2c1,-46.9
9,CN(C)c1ccc(/C=N/NC(=O)c2cccc(F)c2)cc1,27.6
10,Cc1cc2cc3c(cc2nc1SCC(=O)NCCc1ccccc1)OCCO3,130
11,O=c1[nH]c(CSc2nnc(C3CC3)n2C2CC2)nc2sc(-c3ccccc3)cc12,31.8
12,Cc1cc2ccccc2n2c(=O)n(CC(C)NC(=O)c3cnn(C)c3C)nc12 (centres undefined),-1.81
13,O=C(Nc1ccc(Cl)cc1)N(Cc1cc2cc3c(cc2[nH]c1=O)OCCO3)CC1CCCO1 (centres undefined),-20.7
14,Cc1cc(NC(=O)CSc2nnc3c(C)cc4c(C)ccc(C)c4n23)no1,-40.7
15,CN(C)c1ncc(C(=O)Nc2ccc(Oc3ccc4c(c3)OCO4)cc2)cn1,8.04
16,Nc1cccc2c1C(=O)c1cccc(NC(=O)c3ccccc3)c1C2=O,24.7
17,CCC1c2ccsc2CC[NH+]1Cc1ccc(N2CCCC2=O)cc1 (centres undefined),-43.7
18,COc1ccc(C2=NOC(=O)/C2=N/Nc2ccc(Cl)cc2)cc1,19
19,O=C(Nc1ccc(CNc2ncnc3cc(Cl)ccc23)cc1)C1CC1,8.64
20,COc1ccc(CNc2c(-c3ccc(O)cc3O)nc3cnccn23)cc1,30.8
21,Cc1cnc(C(=O)Nc2ncc(Cc3ccc(C)c(Cl)c3)s2)cn1,-19.2
22,CC(=O)c1c(C)[nH]c(C(=O)Nc2ccc(N3CCCC3=O)cc2)c1C,-9.36
23,Cc1ccc(/C=N/NC(=O)C2COc3ccccc3O2)s1 (centres undefined),5.76
24,O=c1c(Cl)c(N2CC=C(c3ccccc3)CC2)cnn1-c1nc2ccccc2[nH]1,-22.9
25,COc1ccc2cc(CN(CC3CCCO3)C(=O)Nc3ccc(Cl)cc3)c(=O)[nH]c2c1 (centres undefined),-0.367
26,COc1cccc(N2CCN(C(=O)c3cc(C4CC4)nc4ccccc34)CC2)c1,-85.1
27,Cc1cc2cc3c(cc2nc1SCC(=O)NC(C)(C)C)CCC3,63.4
28,N#Cc1cc2cc3c(cc2nc1SCC(=O)Nc1ccccc1Cl)OCCO3,17.2
29,Cc1cc(N2CCN(C(=O)c3c[nH]nc3-c3ccccc3)CC2)nc(C(C)C)n1,-15.2
